Screens deposited in PubChem by several laboratories.
CCHF vOTU inh: blocks the CCHF virus ovarian tumor domain protease. CCHFV vOTU protease, Pep-AMC fluorescence. inhibition, % at 11.5 µM. hit rate 0.55% among 370,000. AID 651958; further: 0% = vehicle wells with enzyme and 100% = no enzyme wells
Mtb FBA inh: inhibits M. tuberculosis FBA enzyme | hit rate 2.3% among 360,000 | inhibition, % at 1 µM | P9WQA3 | purified M. tuberculosis FBA, fluorescence read-out; in the data active means inhibition above about 27%;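 further: 0% = vehicle and 100% = reference inhibitor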
GDH-TPI counter: counter-screen for M. tuberculosis FBA inhibitors: GDH-TPI coupled enzymes; AID 588335; inhibition, % at 4.8 µM; GDH-TPI coupled enzyme counterscreen, NADH absorbance; hit rate 1.2% among 360,000;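 further: 0% = DMSO wells and 100% = wells lacking the enzyme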
RecA intein inh: Mtb RecA intein splicing inhibition; inhibition, % (no concentration beside the values); hit rate 0.75% among 290,000; AID 2221; cell-free RecA intein splicing, fluorescence; in the data active means inhibition above about 30%;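 further: 0% = vehicle wells and 100% = reference inhibitor control wells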
Starred values were filed as active, the others as inactive; i = inactive; . = not tested or not shown; + = active, no number. An excerpt weighted towards active compounds, which were near 4.2% of everything screened. Unless noted, no stated cut-off is given here; in the data, active means inhibition above about 30%; inactive means the rest.

SMILES	CCHF vOTU inh	Mtb FBA inh	GDH-TPI counter	RecA intein inh
Cc1cc(OC(C)C(=O)NCCCN2CCCC2=O)c2c(C)c(C)c(=O)oc2c1 (centres undefined)	-26.2	112.3*	0.4	4.3
CC(C)CC(=O)OC1C(N2CCOCC2)c2c(ccc(/C=C/C(=O)N3CCOCC3)c2O)OC1(C)C (centres undefined)	-4.5	6.1	31.3*	0.2
N#Cc1nc(-c2cccc3ccccc23)oc1NCCN1CCOCC1	.	121.9*	32.9*	-4.8
Cc1cc(C)c2nc(-c3ccccn3)cc(C(=O)Nc3ccc(S(=O)(=O)Nc4onc(C)c4C)cc3)c2c1	.	-2.9	15.8	6.3
COc1ccc(/C=N/NC(=O)Cc2ccc(Cl)cc2)cc1OC	-5.6	-0.5	8.1	0.5
CC1(C)OC(=O)N(c2ccccc2)C12C=Cc1c(ccc3ccccc13)O2 (centres undefined)	11.7	-0.7	0.0	25.4
COC(=O)c1sccc1NC(=S)Nc1cccc(F)c1	-20.1	-1.1	19.8	0.1
CC(C)(C)OC(=O)N1CCC(NC(=O)c2nc[nH]c2C(=O)N2CCN(c3ccccc3)CC2)CC1	0.4	-2.4	-1.4	.
CN(C)c1ccc(/C=N/NC(=O)c2cc(-c3ccc4c(c3)OCO4)n[nH]2)cc1	-8.5	2.6	36.0*	4.2
NC(=O)c1ccccc1OCc1cccc2ccccc12	-9.5	1.2	5.6	-0.7
Cc1cccc(OCCCC(=O)N2CCCCCC2)c1C	7.4	-3.6	-1.6	3.6
COC(=O)c1cc2c(=O)c3ccccc3oc2nc1C	13.7	2.0	-5.1	-0.2
CCCCc1ccc(S(=O)(=O)NCCCN2CCCC2=O)cc1	4.8	-2.2	-2.1	0.7
CCN1CCCC1CNC(=O)c1ccc2c(c1)NC(=O)/C(=C\c1ccc(OC)c(OC)c1)S2 (centres undefined)	-7.8	-1.0	31.3*	-0.7
Cc1cccc(NC(=S)N/N=C/c2c[nH]c3ccccc23)c1	16.1	1.6	35.7*	10.5
O=C(/C(=C(\O)c1ccccc1)c1nc2ccccc2[nH]1)c1ccccc1	2.4	2.4	39.7*	-9.8
Cc1cccc(C(=O)Nc2nc3ncccn3c2-c2ccc(F)cc2)c1	-5.8	.	.	.
CC1CN(C(=O)/C=C/c2ccc3c(c2)OCO3)CC(C)O1 (centres undefined)	-10.2	9.3	34.8*	4.9
O=c1cnnc(N/N=C/c2ccc3c(c2)OCO3)[nH]1	3.2	1.5	44.2*	-3.8
O=C(Nc1ccc(-c2nc3ccccc3o2)cc1)c1ccc2c(c1)OCO2	7.0	1.2	36.1*	-1.7
COc1nc(N/N=C/c2cc3c(cc2Br)OCO3)nc(N2CCOCC2)n1	-4.5	1.0	33.0*	0.0
COCCN(CCOC)Cc1cc(=O)oc2cc(C)c(C)cc12	-4.8	-2.7	.	.
COc1cc(-c2cnc3c(NC=O)cc(-c4ccccc4Cl)cn23)cc(OC)c1OC	-3.5	-1.0	0.9	.
C[C@@H]1CN([C@H](C)CO)C(=O)CCCn2nncc2CO[C@H]1CN(C)Cc1cccnc1	6.1	3.3	5.2	.
O=C(O)c1ccc(N2N=C(c3ccccc3)CC2c2ccccc2)cc1 (centres undefined)	-144.8	+	32.2*	-429.3
SMILES	CCHF vOTU inh	Mtb FBA inh	GDH-TPI counter	RecA intein inh
Fc1ccc(/C=N/n2c(C3CCCCC3)n[nH]c2=S)cc1	6.2	1.1	2.5	0.4
Cc1cccc(Nc2nc(N)nc(N)c2N=O)c1	25.1	-1.2	30.7*	.
O=C(NC1CCCC1)C(c1ccccn1)N(C(=O)c1csnn1)c1ccccc1 (centres undefined)	-1.2	-0.2	-4.0	0.1
COc1ccccc1-c1csc(C(O)(c2ccccc2)C(F)(F)F)n1 (centres undefined)	14.9	0.8	9.3	.
O=C(NN=Cc1ccc([N+](=O)[O-])cc1)c1ccncc1	-2.2	0.0	39.7*	.
CN(C)/C=C/c1onc(-c2c(Cl)cccc2Cl)c1C#N	3.2	-1.4	31.0*	2.5
CCc1nc(Nc2ccc3c(c2)OCO3)c2oc3ccccc3c2n1	-8.1	6.2	16.8	5.0
Cc1ccccc1NC(=S)NC(NC(=O)COc1ccccc1)C(Cl)(Cl)Cl (centres undefined)	-9.2	0.4	-6.5	8.6
CS/C(=C\[N+](=O)[O-])Nc1ccc(OC(F)(F)F)cc1	-172.3	-6.3	15.6	57.2*
CNC(=O)N(O)C1N(/N=C/c2cccnc2)C(=S)SC1(C)C (centres undefined)	-5.6	-1.0	16.9	-11.3
